Source: PubChem BioAssay (NCI)
About 83,000 compounds went through this panel and 20% of them were active in at least one assay; those are over-represented in the sample as a whole.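 In brief: 96-well plates, 48 h treatment, single concentration, percent growth endpoint.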 Calls of active or inactive are those of the source. Rule for the calls: active = growth percent below 10; inactive = the rest.

Legend:
Assay in all cases: NCI-60 one-dose screen, 48 h (100 = growth as untreated, 0 = no growth, -100 = all killed)
Conditions in all cases: 10 µM unless noted
[1] = tested on: SK-MEL-2 melanoma
[2] = tested on: EKVX NSCLC
[3] = tested on: SN12C renal
[4] = tested on: UO-31 renal
[5] = tested on: TK-10 renal
[6] = tested on: ACHN renal
[7] = tested on: CAKI-1 renal
[8] = tested on: CCRF-CEM leukemia
[9] = tested on: MOLT-4 leukemia
[10] = tested on: SR leukemia
[11] = tested on: RPMI-8226 leukemia
[12] = tested on: OVCAR-8 ovarian
[13] = tested on: OVCAR-5 ovarian
[14] = tested on: OVCAR-4 ovarian
[15] = tested on: SK-OV-3 ovarian
[16] = tested on: IGROV1 ovarian
[17] = tested on: OVCAR-3 ovarian
[18] = tested on: HS 578T breast
[19] = tested on: NCI/ADR-RES ovarian

Measured: growth

COc1cc2c(cc1OC)C(=O)/C(=C/c1cc(C)c(O)c(C)c1)S2
inactive: [1] 42.6% | [2] 40.8% | [3] 50.4% | [4] 54.8% | [5] 66% | [6] 45.3% | [7] 43.9% | [8] 17.1% | [9] 24.5% | [10] 18.7% | [11] 21.6% | [12] 37% | [13] 64.7% | [14] 84.7% | [15] 52.1% | [16] 35.6% | [18] 36.8% | [19] 15.3%
active: [17] -5.93%

C=C1C(=O)O[C@H]2[C@H]1CC/C(COC(=O)NCc1c[nH]c3ccc(F)cc13)=C\CC[C@@]1(C)O[C@@H]21
active: [3] -64.4% | [4] -99.5% | [5] -15.1% | [6] -84.1% | [7] -87.3% | [8] -8.32% | [9] 3.81% | [11] -24.4% | [12] 0.654% | [13] -30.6% | [16] -46.7%
inactive: [1] 28.6% | [2] 10.6% | [10] 13% | [14] 11.9% | [15] 93.7% | [18] 50% | [19] 59.7%

C/C(=N\NC(=O)CSc1nc2ccccc2c(=O)n1CCc1ccc(S(N)(=O)=O)cc1)c1ccccn1
inactive: [1] 47.2% | [2] 30.5% | [3] 38.5% | [4] 29.8% | [5] 34.5% | [6] 21.2% | [7] 37.6% | [8] 20.6% | [9] 17.7% | [10] 22.8% | [11] 30.9% | [12] 22.8% | [13] 39.8% | [14] 19.5% | [15] 20.8% | [16] 45.5% | [18] 73.7% | [19] 74.4%

COc1ccc(CC(C)=C(c2ccc(OCCN3CCCCCC3)cc2)c2ccc(OCCN3CCCCCC3)cc2)cc1
active: [1] -82.2% | [2] -93.6% | [3] -92.4% | [4] -98.8% | [5] -87.3% | [6] -100% | [7] -92.5% | [8] -57.9% | [9] -67.5% | [10] -32.2% | [11] -57.9% | [12] -78.1% | [13] -95.9% | [14] -83.9% | [15] -90.1% | [16] -77.8% | [18] -61% | [19] -90.3%

N/C(=N\C(N)=N\c1nc2ccccc2s1)c1ccnc(Br)c1
inactive: [2] 82.6% | [3] 40.5% | [4] 33.1% | [5] 82.2% | [6] 27.6% | [7] 25.4% | [8] 21.3% | [9] 34% | [10] 25% | [11] 23.6% | [12] 33.8% | [13] 89.4% | [14] 59.1% | [15] 29.6% | [16] 25.8% | [18] 19.3% | [19] 20.1%
active: [1] 7.48% | [17] 9.06%

COc1cc2c(-c3cc4c(cc3CNCCc3ccc5c(c3)OCO5)OCO4)cccc2c(OC)c1O
inactive: [1] 92.9% | [2] 77.4% | [3] 78.8% | [4] 45.5% | [5] 102% | [6] 79.2% | [7] 54.9% | [8] 79.5% | [9] 56.5% | [10] 27.8% | [11] 63.8% | [12] 79.9% | [13] 90.9% | [14] 88.4% | [15] 99.6% | [16] 61.6% | [17] 86.1% | [18] 86.8% | [19] 74.5%

Cc1c(C(=O)NCCC(=O)NO)sc2ncnc(Nc3ccc(NC(=O)Nc4cccc(C(F)(F)F)c4)cc3)c12
inactive: [1] 109% | [2] 90.8% | [3] 100% | [4] 87.1% | [5] 140% | [6] 102% | [7] 99.3% | [8] 98.8% | [9] 106% | [10] 101% | [11] 102% | [12] 102% | [13] 104% | [14] 105% | [15] 115% | [16] 102% | [17] 112% | [18] 93.5% | [19] 103%

O=C1c2ccc3c4c(ccc(c24)C(=O)N1CCCNCc1ccccc1Cl)C(=O)N(CCCNCc1ccccc1Cl)C3=O
active: [1] -60.6% | [2] -46.7% | [3] -87.1% | [4] -35% | [5] -54.9% | [6] -39.3% | [7] -12.6% | [8] -15.5% | [9] -24.4% | [10] -34.4% | [11] -28.9% | [12] -38.3% | [13] -39.2% | [14] -96.6% | [16] -34.1% | [17] -64.4% | [18] -22.9% | [19] -12.3%
inactive: [15] 28.3%

CCOC(=O)Oc1c(OC)cc(C(=O)c2ccc(OC)c(OC(=O)CCl)c2OC)cc1OC
inactive: [2] 70% | [3] 42.4% | [4] 46.6% | [5] 39.1% | [6] 36% | [7] 30.3% | [8] 15.9% | [9] 29.6% | [10] 29.4% | [11] 18.4% | [12] 25.5% | [13] 77% | [14] 79.8% | [15] 19.7% | [16] 40.4% | [18] 15.2%
active: [1] 8.91% | [17] -18.4% | [19] -5.85%

O=C1c2ccc3c4c(ccc(c24)C(=O)N1CCCNCc1ccccc1F)C(=O)N(CCCNCc1ccccc1F)C3=O
active: [1] -82.9% | [2] -56.5% | [3] -75.7% | [4] -58% | [5] -85.8% | [6] -47.1% | [7] -22.8% | [8] -11.7% | [9] -28.9% | [10] -37.8% | [11] -32.2% | [12] -17.4% | [13] -23% | [14] -98.4% | [15] -21.8% | [16] -57.7% | [17] -63% | [18] -23.7% | [19] -18.4%

CN1CCN(C(=O)[C@]23CCC(C)(C)C[C@H]2C2=CC[C@@H]4[C@@]5(C)C/C(=C/c6cccnc6)C(=O)C(C)(C)[C@@H]5CC[C@@]4(C)[C@]2(C)CC3)CC1
inactive: [1] 81.5% | [2] 78.8% | [3] 57.8% | [4] 38.6% | [5] 89.5% | [6] 66% | [7] 66.6% | [8] 33.3% | [9] 20.5% | [10] 15.5% | [11] 19.1% | [12] 54% | [13] 100% | [14] 58.1% | [15] 83.8% | [16] 85.6% | [17] 52.7% | [18] 54.2% | [19] 59.1%

COc1ccc(/C=C2\Oc3cc(OCCCCCN4CCCCC4)ccc3C2=O)cc1OC
inactive: [1] 92.4% | [2] 78.7% | [3] 86% | [4] 73.8% | [5] 82% | [6] 100% | [7] 94.3% | [8] 15.2% | [9] 70.2% | [11] 76.1% | [12] 83.3% | [13] 95.9% | [14] 48.1% | [15] 104% | [16] 94.3% | [17] 82.8% | [18] 93.8% | [19] 84%
active: [10] -26.1%

COc1cc(NC(C)CCCNC(=O)CCC(=O)NCCCNCCCCCCCCCCNCCCNC(=O)CCC(=O)NCCCC(C)Nc2cc(OC)cc3cccnc23)c2ncccc2c1 (stereo unspecified)
active: [14] 4.17% [8 µM]
inactive: [1] 93.4% [8 µM] | [2] 73.7% [8 µM] | [3] 41.3% [8 µM] | [4] 96.3% [8 µM] | [5] 100% [8 µM] | [6] 96.7% [8 µM] | [7] 97.3% [8 µM] | [8] 66.6% [8 µM] | [9] 76.8% [8 µM] | [10] 92% [8 µM] | [11] 52.9% [8 µM] | [12] 77.7% [8 µM] | [13] 79.3% [8 µM] | [15] 116% [8 µM] | [16] 57.9% [8 µM] | [17] 41.4% [8 µM] | [18] 64.5% [8 µM] | [19] 101% [8 µM]

O=C(Nc1ccc(-c2ccc3c(c2)NC(=O)/C3=C\c2ccc[nH]2)cc1)NC1CC1
inactive: [1] 112% | [2] 47.5% | [3] 101% | [4] 88.2% | [5] 108% | [6] 101% | [7] 99.9% | [8] 86.1% | [9] 94.2% | [10] 34.8% | [11] 87% | [12] 109% | [13] 105% | [14] 98.3% | [15] 118% | [16] 96.6% | [18] 97.1% | [19] 105%

NC(=NCCCOc1ccc(F)cc1)Nc1ccc(Cl)cc1
inactive: [1] 84.6% | [2] 52.8% | [3] 65.1% | [4] 49.1% | [5] 64% | [6] 18.3% | [7] 39% | [8] 49.7% | [9] 23.5% | [10] 72% | [11] 85.3% | [12] 90.1% | [13] 54.5% | [14] 46% | [15] 75.6% | [16] 30.9% | [17] 89.6% | [18] 81.9% | [19] 77.3%
